# Measurements from the antibiotic and cytotoxicity screens of Wong et al. (2023).
# Screen size: about 39,000 compounds; about 3,300 (8.5%) were called active. The entries come from a sample that favours actives as a whole.
# Tested on: HepG2
# Experiment: cytotoxicity call (relative viability < 0.9)
# Conditions: 10 µM
row,Compound,cytotoxicity call
1,C[C@@H]1CN([C@H](C)CO)C(=O)c2cc(NC(=O)CCCCCC(=O)Nc3ccccc3N)ccc2O[C@@H]1CN(C)Cc1ccc(C(F)(F)F)cc1,inactive
2,Cc1ccc(S(=O)(=O)Nc2ccc3c(c2)C(=O)N([C@H](C)CO)C[C@H](C)[C@H](CN(C)C(=O)Nc2c(C)noc2C)OCCCC[C@@H](C)O3)cc1,inactive
3,CNC(=O)c1ccc(Nc2ncc(C(F)(F)F)c(NCc3nccnc3N(C)S(C)(=O)=O)n2)cc1,active
4,C[C@H]1CN([C@@H](C)CO)C(=O)c2cc(NC(=O)C3CC3)ccc2O[C@H]1CN(C)Cc1ccc(-c2ccccc2)cc1,inactive
5,C[C@@H]1CN([C@@H](C)CO)C(=O)c2cc(NC(=O)C3CC3)ccc2O[C@@H]1CN(C)Cc1ccc(-c2ccccc2)cc1,inactive
6,C[C@H](CO)N1C[C@H](C)[C@@H](CN(C)C(=O)Nc2ccccc2)Oc2ccc(NC(=O)C3CC3)cc2CC1=O,inactive
7,C[C@@H]1CN([C@H](C)CO)C(=O)Cc2cc(NC(=O)NC3CCCCC3)ccc2O[C@H]1CN(C)Cc1ccc(C(=O)Nc2ccccc2N)cc1,inactive
8,Cc1ccc(S(=O)(=O)N(C)C[C@@H]2OCCCC[C@H](C)Oc3ccc(NC(=O)CCC(F)(F)F)cc3C(=O)N([C@H](C)CO)C[C@@H]2C)cc1,inactive
9,C[C@@H]1CCCCO[C@@H](CN(C)Cc2ccc3c(c2)OCO3)[C@@H](C)CN([C@@H](C)CO)C(=O)c2cc(NC(=O)Nc3ccc(F)cc3)ccc2O1,inactive
10,C[C@H](CO)N1C[C@H](C)[C@H](CN(C)Cc2ccc3c(c2)OCO3)Oc2ccc(NC(=O)Nc3ccc(C(F)(F)F)cc3)cc2C1=O,active
11,COc1ccc(CN(C)C[C@H]2OCCCC[C@H](C)Oc3ccc(NC(=O)Nc4ccc(C(F)(F)F)cc4)cc3C(=O)N([C@H](C)CO)C[C@@H]2C)cc1,active
12,CC(C)NC(=O)N(C)C[C@H]1Oc2ccc(NC(=O)CCC(F)(F)F)cc2C(=O)N([C@@H](C)CO)C[C@H]1C,inactive
13,C[C@@H]1CN([C@H](C)CO)C(=O)c2cc(NC(=O)Nc3ccccc3)ccc2O[C@@H](C)CCCCO[C@@H]1CN(C)C(=O)Cc1ccccc1,inactive
14,C[C@@H]1CCCCO[C@H](CN(C)Cc2ccc3c(c2)OCO3)[C@@H](C)CN([C@H](C)CO)C(=O)c2cc(NC(=O)NC3CCCCC3)ccc2O1,inactive
15,COc1ccc(S(=O)(=O)Nc2ccc3c(c2)C(=O)N([C@H](C)CO)C[C@H](C)[C@@H](CN(C)Cc2ccc(Cl)c(Cl)c2)OCCCC[C@@H](C)O3)cc1,active
16,Cc1ccc(S(=O)(=O)N(C)C[C@H]2Oc3ccc(NC(=O)Nc4ccc(C(F)(F)F)cc4)cc3C(=O)N([C@H](C)CO)C[C@H]2C)cc1,active
17,C[C@H](O)C#Cc1ccc2c(c1)O[C@H](CN(C)C(=O)c1ccncc1)[C@H](C)CN([C@@H](C)CO)S2(=O)=O,inactive
18,C[C@@H]1CCCCO[C@H](CN(C)Cc2ccc3c(c2)OCO3)[C@@H](C)CN([C@@H](C)CO)C(=O)c2cc(NS(=O)(=O)c3ccc(Cl)cc3)ccc2O1,inactive
19,CNC[C@@H]1Oc2ccc(NC(=O)Cn3cnnn3)cc2C(=O)N([C@@H](C)CO)C[C@H]1C,inactive
20,C[C@@H]1CN([C@H](C)CO)C(=O)Cc2cc(NS(=O)(=O)c3ccccc3)ccc2O[C@@H]1CN(C)S(=O)(=O)c1cccs1,inactive
21,C[C@H]1CN([C@@H](C)CO)C(=O)c2cccc(NC(=O)c3cnccn3)c2O[C@H]1CN(C)S(=O)(=O)c1ccc(F)cc1,inactive

row,Compound,cytotoxicity call
1,COc1ccc([Si](C)(C)[C@H]2[C@H](CCn3cc([C@H](O)c4ccccc4)nn3)O[C@@]3(C(=O)N(c4ccccc4)c4ccccc43)[C@@H]2C)cc1,inactive
2,C[C@H]1CN([C@@H](C)CO)C(=O)c2cccc(NC(=O)c3nc4ccccc4s3)c2O[C@H]1CN(C)C(=O)Nc1ccc(C(F)(F)F)cc1,active
3,Cc1cccc(NC(=O)Nc2ccc3c(c2)C(=O)N(C)[C@@H]2CC[C@H](CC(=O)NCc4ccccc4Cl)O[C@H]2CO3)c1,inactive
4,C[C@H](CO)N1C[C@H](C)[C@@H](CN(C)Cc2ccc(Oc3ccccc3)cc2)Oc2ccc(NC(=O)Nc3cccc4ccccc34)cc2C1=O,inactive
5,CCCN(C)C[C@@H]1OCCCC[C@@H](C)Oc2ccc(NC(=O)Nc3ccc(C(F)(F)F)cc3)cc2C(=O)N([C@H](C)CO)C[C@@H]1C,active
6,C[C@@H]1CN([C@H](C)CO)C(=O)Cc2cc(NC(=O)CCCCCC(=O)Nc3ccccc3N)ccc2O[C@@H]1CN(C)Cc1ccc(Oc2ccccc2)cc1,active
7,CN(C)C1C(O)=C(C(N)=O)C(=O)C2(O)C(O)=C3C(=O)c4c(O)cccc4C(C)(O)C3C(O)C12.Cl (stereo not drawn),inactive
8,COc1ccc(NC(=O)Nc2ccc3c(c2)C(=O)N([C@H](C)CO)C[C@@H](C)[C@H](CN(C)S(=O)(=O)c2ccc(F)cc2)OCCCC[C@H](C)O3)cc1,active
9,C[C@@H]1CN([C@H](C)CO)C(=O)Cc2cc(NC(=O)Cc3cn(C)c4ccccc34)ccc2O[C@H]1CN(C)Cc1ccc(Cl)c(Cl)c1,inactive
10,C[C@@H]1CN([C@H](C)CO)C(=O)CCCn2nncc2CO[C@@H]1CN(C)C(=O)Nc1ccccc1C(F)(F)F,inactive
11,Cc1cc(C(=O)Nc2ccc3c(c2)C(=O)N(C)[C@@H]2CC[C@@H](CC(=O)NCC(F)(F)F)O[C@H]2CO3)no1,inactive
12,CN1CCN(Cc2ccc(NC(=O)Nc3ccc(Oc4cc(NC(=O)C5CC5)ncn4)cc3)cc2C(F)(F)F)CC1,active
13,O=C(CS(=O)(=O)c1cccc2nsnc12)N1CC(=O)N(CCc2ccccc2)C(=O)C1,inactive
14,O=C(O)c1cc(=O)cc(C(=O)O)o1,inactive
15,CC(C)NC(=O)Nc1ccc2c(c1)CC(=O)N([C@@H](C)CO)C[C@H](C)[C@@H](CN(C)Cc1ccc(C(=O)O)cc1)O2,inactive
16,NC(=O)CSc1nnnn1-c1cccc(O)c1,inactive
17,C[C@@H]1CN([C@H](C)CO)C(=O)c2cc(NC(=O)Nc3cccc4ccccc34)ccc2O[C@@H](C)CCCCO[C@H]1CN(C)Cc1ccc(Cl)c(Cl)c1,inactive
18,C[C@H](CO)N1C[C@H](C)[C@H](CN(C)S(C)(=O)=O)OCCCC[C@H](C)Oc2ccc(NS(=O)(=O)c3ccccc3)cc2C1=O,inactive
19,C[C@H]1CN([C@@H](C)CO)C(=O)Cc2cc(NS(=O)(=O)c3ccccc3)ccc2O[C@H]1CN(C)CC1CC1,inactive
20,C[C@@H]1CN([C@H](C)CO)C(=O)c2cc(NC(=O)Nc3ccccc3)ccc2O[C@@H](C)CCCCO[C@H]1CN(C)Cc1ccccc1,active
21,O=C(C[C@@H]1CC[C@@H](NC(=O)CN2CCOCC2)[C@@H](CO)O1)NC1CCC1,inactive

row,Compound,cytotoxicity call
1,C[C@H]1CN([C@@H](C)CO)C(=O)c2cccc(NS(=O)(=O)c3ccc(F)cc3)c2O[C@H]1CN(C)S(=O)(=O)c1ccc(F)cc1,inactive
2,COc1ccc(CN(C)C[C@H]2OCCCC[C@H](C)Oc3ccc(NC(=O)Nc4ccc5c(c4)OCO5)cc3C(=O)N([C@@H](C)CO)C[C@@H]2C)cc1,active
3,COC(=O)c1c(CC[C@@H](CO)NC(=O)NCCn2cc(C3(O)CCCC3)nn2)oc(C(C)=O)c1C(=O)OC,inactive
4,CC[N+](C)(CC)Cc1ccccc1,inactive
5,NCCn1cccn1,inactive
6,C[C@@H]1CCCCO[C@H](CN(C)C(=O)Nc2ccc(C(F)(F)F)cc2)[C@@H](C)CN([C@@H](C)CO)C(=O)c2cc(NC(=O)Nc3ccccc3)ccc2O1,active
7,CC(=O)NCc1c(I)c(NC(C)=O)c(I)c(C(=O)O)c1I,inactive
8,C[C@H](CO)N1C[C@H](C)[C@@H](CN(C)CC2CCCCC2)Oc2ccc(NS(=O)(=O)c3cn(C)cn3)cc2C1=O,inactive
9,C[C@@H]1CCCCO[C@@H](CN(C)C(=O)C2CCCCC2)[C@@H](C)CN([C@@H](C)CO)C(=O)c2cc(NC(=O)Nc3ccccc3)ccc2O1,active
10,C[C@H](CO)N1C[C@H](C)[C@@H](CN(C)C(=O)Nc2ccc(C(F)(F)F)cc2)Oc2c(NC(=O)c3nc4ccccc4s3)cccc2C1=O,inactive
11,C[C@H]1CN([C@@H](C)CO)C(=O)Cc2cc(NC(=O)CCC(F)(F)F)ccc2O[C@@H]1CN(C)S(=O)(=O)c1ccccc1,inactive
12,Cc1ccc(S(=O)(=O)Nc2ccc3c(c2)C(=O)N([C@H](C)CO)C[C@H](C)[C@@H](CN(C)C(=O)NC2CCCCC2)OCCCC[C@H](C)O3)cc1,inactive
13,C[C@H](CO)N1C[C@H](C)[C@@H](CN(C)C(=O)Nc2ccc3c(c2)OCO3)Oc2ccc(NS(C)(=O)=O)cc2C1=O,inactive
14,C[C@@H]1CN([C@H](C)CO)C(=O)c2cc(NC(=O)Nc3ccc(F)cc3)ccc2O[C@@H](C)CCCCO[C@H]1CN(C)Cc1ccncc1,inactive
15,C[C@H](CO)N1C[C@H](C)[C@H](CN(C)C(=O)CN(C)C)Oc2ncc(C#CC(C)(C)O)cc2C1=O,inactive
16,C[C@@H]1CCCCO[C@@H](CN(C)C(=O)c2ccncc2)[C@@H](C)CN([C@H](C)CO)C(=O)c2cc(NC(=O)C3CCCCC3)ccc2O1,inactive
17,COc1ccc(NC(=O)N(C)C[C@H]2OCCCC[C@@H](C)Oc3ccc(NS(=O)(=O)c4c(C)noc4C)cc3C(=O)N([C@H](C)CO)C[C@@H]2C)cc1,inactive
18,O=C(C[C@@H]1C[C@H]2c3cc(NS(=O)(=O)c4ccc(F)cc4)ccc3O[C@H]2[C@@H](CO)O1)N1CCOCC1,inactive
19,C[C@@H]1CN([C@@H](C)CO)C(=O)c2cccc(NS(=O)(=O)c3ccc(Cl)cc3)c2O[C@@H]1CN(C)Cc1ccc(-c2ccccc2)cc1,active
20,COc1ccc(S(=O)(=O)N(C)C[C@H]2Oc3c(cccc3N(C)C)C(=O)N([C@H](C)CO)C[C@@H]2C)cc1,inactive
